Legend:
Experiment in all cases: log2 ratio of Biotin-Ahx-Ub-VS probe labelling (fragment/DMSO); higher = less target engagement (more negative = stronger competition), active = hit call of the paper (q ≤ 0.05, log2 ratio ≤ -1)
Conditions in all cases: compound concentration: 200 uM; treatment time: 3 h
USP34 = USP34 (UniProt Q70CQ2)
Procedure, shortened: (§1)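 HEK293T lysate (495 µg per sample, in Tris/CHAPS/IGEPAL buffer with protease inhibitors) was exposed in triplicate for 3 h to fragment at 200 µM or to vehicle, then to Biotin-Ahx-Ub-VS at 0.5 µM final for 1 h. Labelled DUBs were enriched on NeutrAvidin, digested with LysC and trypsin, and analysed by diaPASEF LC-MS/MS. Spectronaut label-free quantities were normalised to the global median, and values are average log2 ratios of fragment over vehicle from an unpaired t-test. Only proteins with ≥2 unique peptides were used.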

USP36 = biological target: T1, USP36 (UniProt Q9P275)
T1 sequence (whole entry): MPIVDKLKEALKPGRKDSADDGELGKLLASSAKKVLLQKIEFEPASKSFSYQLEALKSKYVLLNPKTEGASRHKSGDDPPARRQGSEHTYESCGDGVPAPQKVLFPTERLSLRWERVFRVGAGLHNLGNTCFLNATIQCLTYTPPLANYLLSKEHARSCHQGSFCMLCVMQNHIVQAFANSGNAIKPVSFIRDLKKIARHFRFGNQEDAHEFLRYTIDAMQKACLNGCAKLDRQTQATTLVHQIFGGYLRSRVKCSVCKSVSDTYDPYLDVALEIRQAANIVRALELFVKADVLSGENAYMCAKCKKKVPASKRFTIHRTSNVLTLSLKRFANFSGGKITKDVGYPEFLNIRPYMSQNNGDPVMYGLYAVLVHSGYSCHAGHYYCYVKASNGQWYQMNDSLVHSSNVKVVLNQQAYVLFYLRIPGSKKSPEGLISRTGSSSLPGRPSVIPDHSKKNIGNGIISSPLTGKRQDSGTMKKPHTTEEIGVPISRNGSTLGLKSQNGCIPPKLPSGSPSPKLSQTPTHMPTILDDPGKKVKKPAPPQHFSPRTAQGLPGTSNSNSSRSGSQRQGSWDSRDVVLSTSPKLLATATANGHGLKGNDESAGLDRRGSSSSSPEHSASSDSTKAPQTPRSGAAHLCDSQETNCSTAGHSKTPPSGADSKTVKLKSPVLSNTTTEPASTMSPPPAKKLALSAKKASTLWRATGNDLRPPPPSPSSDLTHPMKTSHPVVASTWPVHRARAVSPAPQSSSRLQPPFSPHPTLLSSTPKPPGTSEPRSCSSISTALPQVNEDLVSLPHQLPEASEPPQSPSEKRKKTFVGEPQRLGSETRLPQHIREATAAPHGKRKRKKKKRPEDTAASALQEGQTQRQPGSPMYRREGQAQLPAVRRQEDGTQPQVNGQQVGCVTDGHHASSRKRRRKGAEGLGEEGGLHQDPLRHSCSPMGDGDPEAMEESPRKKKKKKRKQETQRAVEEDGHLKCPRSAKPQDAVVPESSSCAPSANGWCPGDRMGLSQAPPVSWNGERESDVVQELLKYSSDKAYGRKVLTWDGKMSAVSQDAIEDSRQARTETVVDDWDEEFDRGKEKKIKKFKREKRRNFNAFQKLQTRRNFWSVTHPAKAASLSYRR
Procedure, shortened: as §1

USP38 = biological target: T2, USP38 (UniProt Q8NB14)
T2 sequence (whole entry): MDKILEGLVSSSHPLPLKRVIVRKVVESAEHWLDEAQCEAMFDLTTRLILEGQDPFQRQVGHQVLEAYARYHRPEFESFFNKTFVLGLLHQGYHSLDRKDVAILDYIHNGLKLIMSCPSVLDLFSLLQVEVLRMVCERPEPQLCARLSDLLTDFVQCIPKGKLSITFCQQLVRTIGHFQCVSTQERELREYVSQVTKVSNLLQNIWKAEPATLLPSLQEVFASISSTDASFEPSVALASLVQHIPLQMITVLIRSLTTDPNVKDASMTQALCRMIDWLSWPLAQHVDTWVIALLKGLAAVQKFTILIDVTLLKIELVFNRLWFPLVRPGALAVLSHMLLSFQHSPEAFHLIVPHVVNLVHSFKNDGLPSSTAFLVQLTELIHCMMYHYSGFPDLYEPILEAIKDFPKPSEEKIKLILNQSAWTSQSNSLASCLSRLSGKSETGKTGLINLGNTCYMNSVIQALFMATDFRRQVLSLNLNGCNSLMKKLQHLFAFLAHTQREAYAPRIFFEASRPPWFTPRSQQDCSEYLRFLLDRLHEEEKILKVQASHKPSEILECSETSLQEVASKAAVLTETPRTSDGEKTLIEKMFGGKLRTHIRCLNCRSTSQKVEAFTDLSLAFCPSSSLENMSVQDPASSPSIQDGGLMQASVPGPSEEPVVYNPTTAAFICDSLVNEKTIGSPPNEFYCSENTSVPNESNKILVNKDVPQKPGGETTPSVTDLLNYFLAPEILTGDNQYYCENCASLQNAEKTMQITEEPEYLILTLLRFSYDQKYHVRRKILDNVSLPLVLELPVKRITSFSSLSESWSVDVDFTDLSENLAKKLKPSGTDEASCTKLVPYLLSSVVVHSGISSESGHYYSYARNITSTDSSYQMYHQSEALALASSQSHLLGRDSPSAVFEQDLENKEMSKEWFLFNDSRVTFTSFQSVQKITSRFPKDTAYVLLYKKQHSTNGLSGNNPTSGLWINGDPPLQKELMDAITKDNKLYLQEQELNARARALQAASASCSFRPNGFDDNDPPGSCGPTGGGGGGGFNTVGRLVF
Procedure, shortened: as §1

USP39 = biological target: T3, USP39 (UniProt Q53GS9)
T3 sequence (whole entry): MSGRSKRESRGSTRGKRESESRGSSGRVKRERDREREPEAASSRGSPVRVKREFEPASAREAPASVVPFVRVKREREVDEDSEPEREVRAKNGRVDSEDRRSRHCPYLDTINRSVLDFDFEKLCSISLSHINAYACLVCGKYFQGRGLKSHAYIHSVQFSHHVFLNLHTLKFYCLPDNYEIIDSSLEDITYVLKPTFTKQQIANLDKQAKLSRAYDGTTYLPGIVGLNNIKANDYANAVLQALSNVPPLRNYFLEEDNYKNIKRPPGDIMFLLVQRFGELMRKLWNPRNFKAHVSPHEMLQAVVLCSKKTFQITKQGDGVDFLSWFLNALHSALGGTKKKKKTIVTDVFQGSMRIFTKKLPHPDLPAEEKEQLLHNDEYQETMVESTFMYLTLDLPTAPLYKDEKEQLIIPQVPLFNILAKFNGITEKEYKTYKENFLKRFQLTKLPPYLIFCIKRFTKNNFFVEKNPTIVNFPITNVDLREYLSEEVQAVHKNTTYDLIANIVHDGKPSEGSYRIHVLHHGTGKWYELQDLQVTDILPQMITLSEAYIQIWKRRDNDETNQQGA
Procedure, shortened: as §1

USP4 = biological target: T4, USP4 (UniProt Q13107)
T4 sequence (whole entry): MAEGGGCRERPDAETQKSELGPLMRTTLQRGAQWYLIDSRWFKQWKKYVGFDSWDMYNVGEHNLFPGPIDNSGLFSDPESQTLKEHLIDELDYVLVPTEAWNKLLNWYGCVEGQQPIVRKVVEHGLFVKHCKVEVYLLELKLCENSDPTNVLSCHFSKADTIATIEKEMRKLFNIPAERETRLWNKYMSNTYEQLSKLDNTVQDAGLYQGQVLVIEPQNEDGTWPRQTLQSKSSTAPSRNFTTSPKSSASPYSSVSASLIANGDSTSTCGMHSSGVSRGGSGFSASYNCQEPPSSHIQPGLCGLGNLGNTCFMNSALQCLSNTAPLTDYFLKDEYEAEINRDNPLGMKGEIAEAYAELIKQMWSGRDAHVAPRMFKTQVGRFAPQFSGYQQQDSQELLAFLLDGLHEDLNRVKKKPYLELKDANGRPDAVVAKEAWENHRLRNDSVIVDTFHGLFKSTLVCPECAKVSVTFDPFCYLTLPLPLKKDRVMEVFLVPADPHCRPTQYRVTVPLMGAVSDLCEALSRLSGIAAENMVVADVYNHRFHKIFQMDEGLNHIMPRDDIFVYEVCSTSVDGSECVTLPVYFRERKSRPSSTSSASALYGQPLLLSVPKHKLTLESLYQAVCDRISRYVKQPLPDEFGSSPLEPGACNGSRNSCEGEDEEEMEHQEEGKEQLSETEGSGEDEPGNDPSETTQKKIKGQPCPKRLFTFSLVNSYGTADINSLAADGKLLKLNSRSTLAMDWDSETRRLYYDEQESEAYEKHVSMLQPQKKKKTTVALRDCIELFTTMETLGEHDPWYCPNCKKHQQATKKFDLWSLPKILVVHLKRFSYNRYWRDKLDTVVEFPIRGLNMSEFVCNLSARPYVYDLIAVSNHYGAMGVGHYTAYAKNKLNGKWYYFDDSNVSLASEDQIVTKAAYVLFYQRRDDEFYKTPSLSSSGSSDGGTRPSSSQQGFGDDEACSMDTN
Procedure, shortened: as §1

Measured: log2 ratio of Biotin-Ahx-Ub-VS probe labelling

Sequence of USP34 (Q70CQ2 whole entry, the tested form may be a part): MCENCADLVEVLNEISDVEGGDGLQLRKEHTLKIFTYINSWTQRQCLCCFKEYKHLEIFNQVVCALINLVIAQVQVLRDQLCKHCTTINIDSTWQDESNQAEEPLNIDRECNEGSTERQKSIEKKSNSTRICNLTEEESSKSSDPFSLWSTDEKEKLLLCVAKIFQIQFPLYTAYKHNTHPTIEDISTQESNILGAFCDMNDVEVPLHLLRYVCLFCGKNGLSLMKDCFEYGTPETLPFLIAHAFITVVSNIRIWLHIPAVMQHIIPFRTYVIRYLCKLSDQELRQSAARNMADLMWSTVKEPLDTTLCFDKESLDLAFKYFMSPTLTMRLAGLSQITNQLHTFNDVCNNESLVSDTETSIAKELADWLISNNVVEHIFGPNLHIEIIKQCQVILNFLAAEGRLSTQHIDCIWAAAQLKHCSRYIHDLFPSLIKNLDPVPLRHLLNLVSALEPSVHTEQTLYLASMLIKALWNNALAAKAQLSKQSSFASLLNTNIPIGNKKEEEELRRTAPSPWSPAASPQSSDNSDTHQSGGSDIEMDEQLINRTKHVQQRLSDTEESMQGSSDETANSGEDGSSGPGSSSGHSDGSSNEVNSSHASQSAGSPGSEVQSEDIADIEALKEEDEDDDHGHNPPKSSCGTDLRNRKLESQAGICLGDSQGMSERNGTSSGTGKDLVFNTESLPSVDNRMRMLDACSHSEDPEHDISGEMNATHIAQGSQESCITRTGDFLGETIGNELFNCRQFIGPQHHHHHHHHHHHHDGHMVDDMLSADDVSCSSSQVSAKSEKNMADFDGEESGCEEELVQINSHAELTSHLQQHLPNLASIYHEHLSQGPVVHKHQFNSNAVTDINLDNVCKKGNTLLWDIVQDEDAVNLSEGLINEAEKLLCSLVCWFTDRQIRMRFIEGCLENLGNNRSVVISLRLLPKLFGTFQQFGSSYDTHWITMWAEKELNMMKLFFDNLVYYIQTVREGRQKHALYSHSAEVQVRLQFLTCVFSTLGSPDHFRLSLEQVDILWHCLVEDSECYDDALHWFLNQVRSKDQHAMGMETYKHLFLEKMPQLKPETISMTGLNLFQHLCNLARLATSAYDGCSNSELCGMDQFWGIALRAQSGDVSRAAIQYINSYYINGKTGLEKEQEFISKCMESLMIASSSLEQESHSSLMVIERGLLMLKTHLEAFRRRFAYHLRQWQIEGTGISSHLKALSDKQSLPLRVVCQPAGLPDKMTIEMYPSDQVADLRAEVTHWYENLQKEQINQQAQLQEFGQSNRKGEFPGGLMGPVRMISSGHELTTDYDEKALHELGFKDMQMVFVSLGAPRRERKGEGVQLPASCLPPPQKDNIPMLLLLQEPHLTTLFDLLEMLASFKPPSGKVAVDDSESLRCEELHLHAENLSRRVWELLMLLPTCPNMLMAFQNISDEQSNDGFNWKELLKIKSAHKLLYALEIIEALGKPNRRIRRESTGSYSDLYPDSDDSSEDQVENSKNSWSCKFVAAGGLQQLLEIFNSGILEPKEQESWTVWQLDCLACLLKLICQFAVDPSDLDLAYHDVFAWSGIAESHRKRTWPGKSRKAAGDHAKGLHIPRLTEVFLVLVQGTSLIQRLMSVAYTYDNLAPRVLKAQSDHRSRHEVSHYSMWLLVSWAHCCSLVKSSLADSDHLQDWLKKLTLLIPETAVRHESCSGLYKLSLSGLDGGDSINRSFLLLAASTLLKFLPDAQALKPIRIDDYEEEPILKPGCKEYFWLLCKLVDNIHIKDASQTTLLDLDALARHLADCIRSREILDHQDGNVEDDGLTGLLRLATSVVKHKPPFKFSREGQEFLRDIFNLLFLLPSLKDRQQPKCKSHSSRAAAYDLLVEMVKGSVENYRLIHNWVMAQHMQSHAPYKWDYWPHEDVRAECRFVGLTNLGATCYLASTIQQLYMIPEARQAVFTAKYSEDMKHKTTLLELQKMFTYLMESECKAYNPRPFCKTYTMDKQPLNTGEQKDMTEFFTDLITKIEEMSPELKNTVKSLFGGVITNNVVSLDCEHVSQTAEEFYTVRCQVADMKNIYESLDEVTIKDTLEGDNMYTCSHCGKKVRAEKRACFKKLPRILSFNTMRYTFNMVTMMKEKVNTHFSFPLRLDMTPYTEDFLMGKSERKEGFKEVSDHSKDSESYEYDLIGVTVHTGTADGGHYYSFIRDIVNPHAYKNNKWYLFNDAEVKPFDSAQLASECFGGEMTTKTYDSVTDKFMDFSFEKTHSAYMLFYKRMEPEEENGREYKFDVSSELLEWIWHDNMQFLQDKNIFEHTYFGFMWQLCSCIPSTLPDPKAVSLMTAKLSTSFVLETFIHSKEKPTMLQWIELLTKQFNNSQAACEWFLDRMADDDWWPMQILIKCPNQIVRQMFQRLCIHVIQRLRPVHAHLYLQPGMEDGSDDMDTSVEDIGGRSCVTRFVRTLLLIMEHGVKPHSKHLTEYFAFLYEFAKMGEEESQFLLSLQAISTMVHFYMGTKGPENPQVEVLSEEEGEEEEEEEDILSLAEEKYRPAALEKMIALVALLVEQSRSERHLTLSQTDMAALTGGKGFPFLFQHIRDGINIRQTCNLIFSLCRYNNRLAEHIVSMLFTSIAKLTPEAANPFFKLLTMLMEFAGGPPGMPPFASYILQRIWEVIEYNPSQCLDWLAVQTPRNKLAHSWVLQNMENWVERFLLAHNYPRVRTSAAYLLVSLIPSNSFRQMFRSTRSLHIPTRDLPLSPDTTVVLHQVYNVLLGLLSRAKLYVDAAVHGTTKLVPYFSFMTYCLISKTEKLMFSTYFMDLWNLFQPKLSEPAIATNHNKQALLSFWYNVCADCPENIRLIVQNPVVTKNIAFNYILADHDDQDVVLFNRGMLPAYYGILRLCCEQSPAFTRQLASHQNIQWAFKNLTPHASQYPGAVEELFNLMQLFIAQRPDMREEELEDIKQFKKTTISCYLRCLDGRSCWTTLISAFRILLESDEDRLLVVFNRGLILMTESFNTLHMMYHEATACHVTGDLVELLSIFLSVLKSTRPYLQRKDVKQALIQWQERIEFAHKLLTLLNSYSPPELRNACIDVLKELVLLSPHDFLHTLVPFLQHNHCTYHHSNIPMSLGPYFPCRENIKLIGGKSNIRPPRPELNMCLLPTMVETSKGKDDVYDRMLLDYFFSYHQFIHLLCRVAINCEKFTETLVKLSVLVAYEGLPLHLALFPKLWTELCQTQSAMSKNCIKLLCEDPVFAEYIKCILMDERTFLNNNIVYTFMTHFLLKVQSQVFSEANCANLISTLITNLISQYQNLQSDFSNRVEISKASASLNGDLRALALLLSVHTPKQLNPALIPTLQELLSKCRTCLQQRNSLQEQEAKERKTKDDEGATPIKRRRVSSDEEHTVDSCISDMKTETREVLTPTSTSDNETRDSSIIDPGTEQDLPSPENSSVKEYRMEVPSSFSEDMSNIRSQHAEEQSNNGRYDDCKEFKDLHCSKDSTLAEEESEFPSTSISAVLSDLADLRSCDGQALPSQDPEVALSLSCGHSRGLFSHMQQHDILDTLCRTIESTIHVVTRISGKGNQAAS

O=C(CN1CCN(C(=O)CCl)CC1)Nc1cccc(F)c1
inactive: USP34 -0.112 | USP36 0.0501 | USP38 -0.114 | USP39 -0.288 | USP4 -0.0247
